PubChem BioAssay (NCI)
Compounds without any hit were thinned out: in the full panel of roughly 83,000, 20% have a hit.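 Negative percent growth values reflect cell death: -40 means 40% of the cells present at the start died, and -100 means all died.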 The source made the active and inactive calls. Rule for the calls: active = growth percent below 10; inactive = the rest.

Legend:
Assay in all cases: NCI-60 one-dose screen, 48 h (100 = growth as untreated, 0 = no growth, -100 = all killed)
Settings in all cases: 10 µM unless noted
SK-MEL-2 melanoma = test system: SK-MEL-2 melanoma
EKVX NSCLC = test system: EKVX NSCLC
SN12C renal = test system: SN12C renal
UO-31 renal = test system: UO-31 renal
TK-10 renal = test system: TK-10 renal
ACHN renal = test system: ACHN renal
CAKI-1 renal = test system: CAKI-1 renal
A498 renal = test system: A498 renal
CCRF-CEM leukemia = test system: CCRF-CEM leukemia
MOLT-4 leukemia = test system: MOLT-4 leukemia

Measured: growth

N=C1CCC(=N)c2c1c(O)c1ccccc1c2O
inactive: SK-MEL-2 melanoma 117% | EKVX NSCLC 82.1% | SN12C renal 105% | UO-31 renal 101% | TK-10 renal 127% | ACHN renal 87% | CAKI-1 renal 56% | A498 renal 100% | CCRF-CEM leukemia 98.4% | MOLT-4 leukemia 81.1%

c1csc(-c2c3ccc(=[N+]4CCCCC4)cc-3oc3cc(N4CCCCC4)ccc23)c1
active: SK-MEL-2 melanoma -68.5% | EKVX NSCLC -51.8% | SN12C renal -65.1% | UO-31 renal -82.3% | TK-10 renal -92.5% | ACHN renal -94.4% | CAKI-1 renal -70.3% | A498 renal -96.4% | CCRF-CEM leukemia -19.7% | MOLT-4 leukemia -28.7%

Cn1c(I)c(C#C[Si](C)(C)C)c(=O)n(C(=O)c2ccccc2)c1=O
inactive: SK-MEL-2 melanoma 81% | EKVX NSCLC 91.2% | SN12C renal 51% | TK-10 renal 43.6% | ACHN renal 11.5% | CAKI-1 renal 40.9% | A498 renal 105%
active: UO-31 renal -78.4% | CCRF-CEM leukemia -57.5% | MOLT-4 leukemia -69.9%

O=C(/C=C/c1c(Cl)nc2sccn12)c1nccs1
inactive: SK-MEL-2 melanoma 80.3% | EKVX NSCLC 97.5% | SN12C renal 89% | UO-31 renal 81.8% | TK-10 renal 118% | ACHN renal 89.1% | CAKI-1 renal 78.8% | A498 renal 72.2% | CCRF-CEM leukemia 93.4% | MOLT-4 leukemia 89.3%

Cc1cc(O)c(C2=NN(c3ccc(S(N)(=O)=O)cc3)C(c3ccccc3Cl)C2)cc1Cl (stereo not given)
active: EKVX NSCLC -1.91% | CAKI-1 renal -3.01% | CCRF-CEM leukemia 9.09% | MOLT-4 leukemia -31.6%
inactive: SK-MEL-2 melanoma 25.2% | SN12C renal 18.8% | UO-31 renal 16.5% | TK-10 renal 60.6% | ACHN renal 15.7% | A498 renal 45.9%

COc1cccc(-c2nc3sccn3c2-c2ccnc(NCCNS(=O)(=O)c3cccc(F)c3)c2)c1
active: UO-31 renal 6.44%
inactive: SK-MEL-2 melanoma 40.8% | EKVX NSCLC 38.5% | SN12C renal 27.6% | TK-10 renal 51.4% | ACHN renal 20.5% | CAKI-1 renal 21.3% | A498 renal 36.6% | CCRF-CEM leukemia 16.5% | MOLT-4 leukemia 20.2%

CCOC(=O)c1c(-c2ccc(Cl)cc2)c(C#N)c(=O)n(-c2ccccc2CC)c1N
inactive: SK-MEL-2 melanoma 114% | EKVX NSCLC 90.6% | SN12C renal 92.1% | UO-31 renal 71.6% | TK-10 renal 117% | ACHN renal 89.5% | CAKI-1 renal 105% | A498 renal 97.5% | CCRF-CEM leukemia 17.7% | MOLT-4 leukemia 70.3%

COc1cc(C(=O)c2cc(C)c3[nH]c4ccc(Cl)cc4c3c2C)cc(OC)c1OC
inactive: SK-MEL-2 melanoma 57.6% | EKVX NSCLC 50.2% | SN12C renal 17.5% | UO-31 renal 24.6% | TK-10 renal 87.5% | ACHN renal 24.2% | CAKI-1 renal 21% | CCRF-CEM leukemia 17.2% | MOLT-4 leukemia 20.7%
active: A498 renal -9.44%

Cc1cccc(NC(=O)CSc2nc3ccccc3[nH]2)c1
inactive: SK-MEL-2 melanoma 109% | EKVX NSCLC 93.4% | SN12C renal 98.8% | UO-31 renal 75% | TK-10 renal 106% | ACHN renal 97.5% | CAKI-1 renal 82.6% | A498 renal 53.4% | CCRF-CEM leukemia 102% | MOLT-4 leukemia 102%

O=C(Nc1cccc2c(O)c(N=Nc3ccc(S(=O)(=O)Nc4nccs4)cc3)cc(N=Nc3ccc(S(=O)(=O)Nc4nccs4)cc3)c12)C(Cl)Cl
inactive: SK-MEL-2 melanoma 52.6% | EKVX NSCLC 90.5% | SN12C renal 111% | UO-31 renal 68.3% | TK-10 renal 122% | ACHN renal 57.4% | CAKI-1 renal 76.8% | A498 renal 85% | CCRF-CEM leukemia 72.5% | MOLT-4 leukemia 153%

NS(=O)(=O)c1ccc(-n2nc(C(=O)N/N=C\c3ccc(F)cc3)cc2-c2ccc(Cl)cc2)cc1
inactive: SK-MEL-2 melanoma 96.5% | EKVX NSCLC 75.1% | SN12C renal 90.7% | UO-31 renal 62.4% | TK-10 renal 136% | ACHN renal 90% | CAKI-1 renal 60.6% | A498 renal 68.5% | CCRF-CEM leukemia 103% | MOLT-4 leukemia 89.2%

CCCCCCCCCCCCCCCCCC1=NCCN1CCOC1=C(Cl)C(=O)c2ccccc2C1=O
inactive: SK-MEL-2 melanoma 85.3% | EKVX NSCLC 86.7% | SN12C renal 78.9% | UO-31 renal 42.6% | TK-10 renal 78.9% | ACHN renal 30.2% | A498 renal 99.7% | CCRF-CEM leukemia 57% | MOLT-4 leukemia 71.7%
active: CAKI-1 renal 8.77%

CC(C)(C)CC(C)(C)Nc1c(-c2ccncc2)nc2cnccn12
inactive: SK-MEL-2 melanoma 106% | EKVX NSCLC 93.1% | SN12C renal 102% | UO-31 renal 86.7% | TK-10 renal 99.2% | ACHN renal 87.7% | CAKI-1 renal 80.6% | A498 renal 90.9% | CCRF-CEM leukemia 91.6% | MOLT-4 leukemia 94.1%

COc1ccc(-c2nc(SCC(=O)Nc3nc(-c4ccccc4)cs3)[nH]c(=O)c2C#N)cc1
inactive: SK-MEL-2 melanoma 90.5% | EKVX NSCLC 101% | SN12C renal 108% | UO-31 renal 59% | TK-10 renal 117% | ACHN renal 104% | CAKI-1 renal 82.8% | A498 renal 80.4% | CCRF-CEM leukemia 97.2% | MOLT-4 leukemia 89.9%

CC1=C([Se]CC(OC(=O)[C@@H](CO)NC(=O)OC(C)(C)C)C(=O)NC(C)(C)C)C(=O)c2ccccc2C1=O (stereo not given in full)
active: SK-MEL-2 melanoma -79.1% | EKVX NSCLC -56% | SN12C renal -100% | UO-31 renal -100% | TK-10 renal -100% | ACHN renal -100% | CAKI-1 renal -73.2% | A498 renal 7.64% | CCRF-CEM leukemia -29% | MOLT-4 leukemia -31.6%

COc1cc(/C=C/C(=O)N2CCN(C(=O)c3cc(OC)c(OC)c(OC)c3)CC2)ccc1OCCCN1C(=O)c2cccc3cccc(c23)C1=O
inactive: SK-MEL-2 melanoma 49.3% | EKVX NSCLC 114% | SN12C renal 93.7% | UO-31 renal 42.1% | TK-10 renal 97.5% | ACHN renal 80.7% | CAKI-1 renal 72.9% | A498 renal 62.2% | CCRF-CEM leukemia 27.1% | MOLT-4 leukemia 49.6%

COc1cc(CCC[P+](c2ccccc2)(c2ccccc2)c2ccccc2)cc2c1OCO2
inactive: EKVX NSCLC 28.3% | SN12C renal 35.9% | UO-31 renal 88.2% | TK-10 renal 19.5% | ACHN renal 91.8% | CAKI-1 renal 86% | A498 renal 45.9% | CCRF-CEM leukemia 41.3% | MOLT-4 leukemia 53.5%
active: SK-MEL-2 melanoma 6.71%

CCN(CC)S(=O)(=O)c1cccc(-c2ccc3c(NC(=O)C4CC4)n[nH]c3c2)c1
inactive: EKVX NSCLC 27.5% [6.25 µM] | SN12C renal 38.8% [6.25 µM] | UO-31 renal 36% [6.25 µM] | TK-10 renal 35.4% [6.25 µM] | ACHN renal 27.2% [6.25 µM] | CAKI-1 renal 37.7% [6.25 µM] | CCRF-CEM leukemia 17.6% [6.25 µM] | MOLT-4 leukemia 10.4% [6.25 µM]
active: SK-MEL-2 melanoma -16.9% [6.25 µM] | A498 renal 9.92% [6.25 µM]

Cc1cc(=O)oc2c1ccc1oc(C#N)c(C)c12
inactive: SK-MEL-2 melanoma 115% | EKVX NSCLC 93.7% | SN12C renal 101% | UO-31 renal 94.7% | TK-10 renal 89.2% | ACHN renal 103% | CAKI-1 renal 106% | A498 renal 75.1% | MOLT-4 leukemia 102%
active: CCRF-CEM leukemia 6.77%

CC(=O)c1nc(Nc2ccc(C)cc2)sc1C
inactive: SK-MEL-2 melanoma 102% | EKVX NSCLC 74.4% | SN12C renal 102% | UO-31 renal 81.6% | TK-10 renal 120% | ACHN renal 102% | CAKI-1 renal 87.9% | A498 renal 66.2% | CCRF-CEM leukemia 95.6% | MOLT-4 leukemia 96.1%

O=C(CCc1nnc(CN(c2ccccc2)c2ccccc2)o1)c1nc2ccccc2[nH]1
inactive: SK-MEL-2 melanoma 88.7% | EKVX NSCLC 63.4% | SN12C renal 86.9% | UO-31 renal 61.3% | TK-10 renal 117% | ACHN renal 108% | CAKI-1 renal 84.1% | A498 renal 80.5% | CCRF-CEM leukemia 77.6% | MOLT-4 leukemia 55.7%

O=C(N/N=C/C=C/c1ccc([N+](=O)[O-])o1)c1cc2ccccc2cc1O
inactive: CAKI-1 renal 12.7%
active: SK-MEL-2 melanoma -44.6% | EKVX NSCLC -15.9% | SN12C renal -10.7% | UO-31 renal -71.9% | TK-10 renal 2.31% | ACHN renal -3% | A498 renal -82.4% | CCRF-CEM leukemia 5.15% | MOLT-4 leukemia 4.89%

COc1nc(N(C)O)nc(N(C)O)n1
inactive: SK-MEL-2 melanoma 70.9% | EKVX NSCLC 31.2% | SN12C renal 42.5% | UO-31 renal 36.9% | TK-10 renal 32.5% | ACHN renal 11.2% | CAKI-1 renal 36.3% | A498 renal 76.7% | CCRF-CEM leukemia 14.4% | MOLT-4 leukemia 35.7%

Cc1nc2ccccc2n1CC1NC(=O)NC1=O (stereo not given)
inactive: SK-MEL-2 melanoma 104% | EKVX NSCLC 97.9% | SN12C renal 97.7% | UO-31 renal 94.7% | TK-10 renal 102% | ACHN renal 102% | CAKI-1 renal 96% | A498 renal 88.8% | CCRF-CEM leukemia 107% | MOLT-4 leukemia 96%

CCCc1cc2c(=O)c(C(=O)OC)c[nH]c2cc1N(CC)CC
inactive: SK-MEL-2 melanoma 93.9% | EKVX NSCLC 106% | SN12C renal 94.7% | UO-31 renal 82.6% | TK-10 renal 101% | ACHN renal 92.7% | CAKI-1 renal 94.9% | A498 renal 107% | CCRF-CEM leukemia 88.2% | MOLT-4 leukemia 98.2%

CNC(=O)CCN1CCN(CC/C=C2\c3ccccc3Sc3ccc(Cl)cc32)CC1
inactive: SK-MEL-2 melanoma 28.5% | EKVX NSCLC 103% | SN12C renal 95.5% | UO-31 renal 53.9% | TK-10 renal 81.4% | ACHN renal 94.3% | CAKI-1 renal 94% | A498 renal 74.5% | CCRF-CEM leukemia 90.2% | MOLT-4 leukemia 50.9%
